Test results reported in PubChem BioAssay (NCI).
Compounds without any hit were thinned out: in the full panel of roughly 83,000, 20% have a hit.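 Results are percent growth after 48 hours of single-concentration exposure. 100 means growth as in untreated cells, lower positive values show inhibition; negative values down to -100 show cell death.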 The source made the active and inactive calls. The calls were made as follows: active = growth percent below 10; inactive = the rest.

What was measured:
Test in all cases: NCI-60 one-dose screen, 48 h (100 = growth as untreated, 0 = no growth, -100 = all killed)
NCI-H226 lung = conditions: 10 µM
NCI-H322M lung = conditions: 10 µM
HOP-62 NSCLC = conditions: 10 µM
NCI-H460 lung = conditions: 10 µM
NCI-H522 lung = conditions: 10 µM
A549/ATCC NSCLC = conditions: 10 µM
DU-145 prostate = conditions: 10 µM
K-562 leukemia = conditions: 10 µM
SF-539 CNS = conditions: 10 µM
M14 melanoma = conditions: 10 µM
HCT-15 colon = conditions: 10 µM
HT29 colon = conditions: 10 µM
SNB-75 CNS = conditions: 10 µM
SNB-19 CNS = conditions: 10 µM
U251 CNS = conditions: 10 µM
MOLT-4 leukemia = conditions: 10 µM
SR leukemia = conditions: 10 µM
RPMI-8226 leukemia = conditions: 10 µM
SK-OV-3 ovarian = conditions: 10 µM
MDA-MB-468 breast = conditions: 10 µM unless noted

Measured: growth

O=[N+]([O-])c1cccc(-c2nnc3c(/C=C/c4ccccc4O)nc4ccccc4n23)c1
inactive: NCI-H226 lung 33.1% | NCI-H322M lung 55.8% | HOP-62 NSCLC 52.8% | NCI-H460 lung 28.8% | NCI-H522 lung 55.3% | A549/ATCC NSCLC 57.8% | DU-145 prostate 63% | K-562 leukemia 24.1% | SF-539 CNS 46.2% | M14 melanoma 29.8% | HCT-15 colon 52.5% | HT29 colon 48.6% | SNB-75 CNS 102% | SNB-19 CNS 87% | U251 CNS 76.7% | MOLT-4 leukemia 38.7% | SR leukemia 51.8% | RPMI-8226 leukemia 54.9% | SK-OV-3 ovarian 75.7% | MDA-MB-468 breast 52%

Cc1cc(N=C2NC(=O)S/C2=C\c2ccc(F)cc2)n[nH]1
inactive: NCI-H226 lung 17.1% | NCI-H322M lung 32.3% | HOP-62 NSCLC 26.7% | A549/ATCC NSCLC 18.9% | DU-145 prostate 30% | K-562 leukemia 15.4% | HCT-15 colon 13.9% | SNB-19 CNS 27.4% | MOLT-4 leukemia 10.5% | SK-OV-3 ovarian 44.3%
active: NCI-H460 lung 5.74% | NCI-H522 lung -8.95% | SF-539 CNS 4.62% | M14 melanoma -30.7% | HT29 colon 6.68% | SNB-75 CNS 2.65% | U251 CNS 5.06% | SR leukemia 8.59% | RPMI-8226 leukemia -14.7% | MDA-MB-468 breast -5.57%

CC(O)c1cc[cH-]c1.[Fe+2].c1cc[cH-]c1 (stereo not given)
inactive: MDA-MB-468 breast 94.5%

O=C(CSc1nc2ccccc2c(=O)n1-c1ccc(Cl)cc1)Nc1ccc(-c2nc3ccccc3[nH]2)cc1
active: HOP-62 NSCLC 5.56% | NCI-H460 lung -12.6% | A549/ATCC NSCLC -16.8% | DU-145 prostate -8.05% | K-562 leukemia 2.71% | SF-539 CNS -29.4% | M14 melanoma -36.6% | HCT-15 colon -7.08% | HT29 colon -38.9% | SNB-75 CNS -39.1% | U251 CNS -61.4% | MOLT-4 leukemia -7.88% | SR leukemia -15.2% | MDA-MB-468 breast -41.7%
inactive: NCI-H226 lung 30.1% | NCI-H322M lung 37.5% | NCI-H522 lung 15.9% | SNB-19 CNS 18.3% | RPMI-8226 leukemia 22.4% | SK-OV-3 ovarian 94.2%

CCOC(=O)c1c(C)nc2ccccc2c1/C=C/c1ccccc1
inactive: MDA-MB-468 breast 24.7%

O=C(CSc1nc2ccccc2c(=O)n1-c1ccc(Cl)cc1)Nc1ccc(-c2nc3ccc([N+](=O)[O-])cc3[nH]2)cc1
active: NCI-H226 lung 0.985% | HOP-62 NSCLC 0.0608% | MDA-MB-468 breast -35.6%
inactive: NCI-H322M lung 72.4% | NCI-H460 lung 21.1% | NCI-H522 lung 32.7% | A549/ATCC NSCLC 50.2% | DU-145 prostate 44.2% | K-562 leukemia 28.9% | SF-539 CNS 28.6% | M14 melanoma 32.4% | HCT-15 colon 56.3% | HT29 colon 36.4% | SNB-75 CNS 34.4% | SNB-19 CNS 48.7% | U251 CNS 20.6% | MOLT-4 leukemia 39.5% | SR leukemia 38.2% | RPMI-8226 leukemia 53% | SK-OV-3 ovarian 40.2%

COc1ccc(C2c3sc4ccc(C)cc4c3Oc3nc(N)nc(N)c32)cc1 (stereo not given)
inactive: NCI-H226 lung 78.5% | NCI-H322M lung 89.3% | HOP-62 NSCLC 79.4% | NCI-H460 lung 88.8% | NCI-H522 lung 57.2% | A549/ATCC NSCLC 92.2% | DU-145 prostate 102% | K-562 leukemia 50.9% | SF-539 CNS 69.6% | M14 melanoma 74.8% | HCT-15 colon 59.9% | HT29 colon 99.1% | SNB-75 CNS 70.9% | SNB-19 CNS 84.5% | U251 CNS 83.1% | MOLT-4 leukemia 89.9% | SR leukemia 51.2% | RPMI-8226 leukemia 83.6% | SK-OV-3 ovarian 89.3% | MDA-MB-468 breast 79.8%

Cc1ccc(COc2ccc(NC(=O)Nc3ccc(Cl)c(C(F)(F)F)c3)cc2)cc1
inactive: NCI-H226 lung 75.7% | NCI-H322M lung 77.4% | HOP-62 NSCLC 97.9% | NCI-H460 lung 59.5% | NCI-H522 lung 44.9% | A549/ATCC NSCLC 64.7% | DU-145 prostate 81.5% | K-562 leukemia 66.7% | SF-539 CNS 78.7% | M14 melanoma 93.4% | HCT-15 colon 52.2% | HT29 colon 80.6% | SNB-75 CNS 72.4% | SNB-19 CNS 75.8% | U251 CNS 69.8% | MOLT-4 leukemia 73.5% | SR leukemia 55% | RPMI-8226 leukemia 39.5% | SK-OV-3 ovarian 97.1%
active: MDA-MB-468 breast -14.4%

Cc1ccc2sc3c(c2c1)Oc1nc[nH]c(=O)c1C3c1cccc(F)c1 (stereo not given)
inactive: NCI-H226 lung 80.6% | NCI-H322M lung 96.7% | HOP-62 NSCLC 98.6% | NCI-H460 lung 102% | NCI-H522 lung 82.8% | A549/ATCC NSCLC 98.7% | DU-145 prostate 105% | K-562 leukemia 81.7% | SF-539 CNS 99.6% | M14 melanoma 99.4% | HCT-15 colon 92.6% | HT29 colon 103% | SNB-75 CNS 84.2% | SNB-19 CNS 92.6% | U251 CNS 97.1% | MOLT-4 leukemia 97% | SR leukemia 96.3% | RPMI-8226 leukemia 88.7% | SK-OV-3 ovarian 93.5% | MDA-MB-468 breast 78%

COc1cc(Nc2ncc3c(n2)-c2ccc(Cl)cc2C(c2c(F)cccc2OC)=NC3)ccc1C(=O)O
inactive: MDA-MB-468 breast 61.9%

O=C(O)CCN1C(=O)/C(=C/C=C/c2ccc([N+](=O)[O-])o2)SC1=S
inactive: NCI-H322M lung 31% | A549/ATCC NSCLC 10.4% | DU-145 prostate 26.3% | K-562 leukemia 11.1% | SNB-75 CNS 24.2% | SK-OV-3 ovarian 63.5%
active: MOLT-4 leukemia -20.4% | SR leukemia 0.111% | RPMI-8226 leukemia -19.3% | MDA-MB-468 breast -77.8%

CC(C)(C)c1cc(/C=C2\S/C(=N/c3ncn[nH]3)NC2=O)cc(C(C)(C)C)c1O
active: NCI-H226 lung 5.38% | NCI-H460 lung 3.73% | NCI-H522 lung -23.9% | U251 CNS 2.45% | SR leukemia 6.04% | RPMI-8226 leukemia 8.38% | SK-OV-3 ovarian 4.14% | MDA-MB-468 breast 9.25%
inactive: NCI-H322M lung 17% | HOP-62 NSCLC 21.3% | A549/ATCC NSCLC 15.4% | DU-145 prostate 32.3% | K-562 leukemia 16.7% | SF-539 CNS 18% | M14 melanoma 17.9% | HCT-15 colon 11.5% | HT29 colon 10.7% | SNB-75 CNS 19.3% | SNB-19 CNS 23.7% | MOLT-4 leukemia 13.8%

COc1ccc(C(=O)COc2ccc(NC(=O)Nc3ccccc3)cc2)cc1
inactive: NCI-H226 lung 87.6% | NCI-H322M lung 88.5% | HOP-62 NSCLC 101% | NCI-H460 lung 76.6% | NCI-H522 lung 58.2% | A549/ATCC NSCLC 80.9% | DU-145 prostate 105% | K-562 leukemia 94.6% | SF-539 CNS 97% | M14 melanoma 93.6% | HCT-15 colon 80.3% | HT29 colon 103% | SNB-75 CNS 87.9% | SNB-19 CNS 93.3% | U251 CNS 86.5% | MOLT-4 leukemia 73.9% | SR leukemia 80.6% | RPMI-8226 leukemia 93.3% | SK-OV-3 ovarian 105% | MDA-MB-468 breast 80.9%

C=CCn1c(SCC(=O)Nc2ccc(C(=O)/C=C/c3ccc(Cl)cc3)cc2)nnc1-c1ccc(Cl)c(Cl)c1
inactive: MDA-MB-468 breast 81.5%

COc1ccc(-c2csc(NC(=O)Nc3nc(-c4ccc(OC)cc4)cs3)n2)cc1
inactive: MDA-MB-468 breast 47.3%

O=C(Nc1ccc(OCc2ccc(F)cc2)cc1)Nc1ccc(Cl)c(C(F)(F)F)c1
inactive: NCI-H226 lung 15% | NCI-H322M lung 21.9% | HOP-62 NSCLC 11.4% | A549/ATCC NSCLC 16.4% | DU-145 prostate 31.6% | HT29 colon 11.9% | SNB-75 CNS 21% | SNB-19 CNS 18.3% | U251 CNS 10.3%
active: NCI-H460 lung 6.77% | NCI-H522 lung -20.8% | K-562 leukemia 9.32% | SF-539 CNS 8.73% | M14 melanoma 9.01% | HCT-15 colon 7.42% | MOLT-4 leukemia 6.64% | SR leukemia -7.46% | RPMI-8226 leukemia -1.27% | SK-OV-3 ovarian -26.5% | MDA-MB-468 breast -8.31%

O=C1NC2C=CC=CC2/C1=C1/SC(=S)N(C2CC(=O)N(c3ccc(Br)cc3)C2=O)C1=O (stereo not given)
inactive: NCI-H226 lung 91.3% | NCI-H322M lung 101% | HOP-62 NSCLC 99.2% | NCI-H460 lung 100% | NCI-H522 lung 68.7% | A549/ATCC NSCLC 99% | DU-145 prostate 97.5% | K-562 leukemia 55.1% | SF-539 CNS 93.6% | M14 melanoma 103% | HCT-15 colon 59.3% | HT29 colon 98.1% | SNB-75 CNS 101% | SNB-19 CNS 93.9% | U251 CNS 91.4% | MOLT-4 leukemia 70.5% | SR leukemia 67.9% | RPMI-8226 leukemia 50% | SK-OV-3 ovarian 99.1% | MDA-MB-468 breast 84.2%

O=C1NC(=S)S/C1=C\c1cn(-c2ccccc2)nc1-c1ccc([N+](=O)[O-])cc1
inactive: NCI-H226 lung 13.2% | NCI-H322M lung 30.5% | HOP-62 NSCLC 19.4% | A549/ATCC NSCLC 15.2% | DU-145 prostate 36.9% | K-562 leukemia 16.5% | SF-539 CNS 21% | M14 melanoma 20.5% | HCT-15 colon 10.4% | HT29 colon 15.1% | SNB-75 CNS 34.5% | SNB-19 CNS 18.7% | MOLT-4 leukemia 17% | SR leukemia 24.5%
active: NCI-H460 lung 9.76% | NCI-H522 lung -4.14% | U251 CNS 9.35% | RPMI-8226 leukemia 2.45% | SK-OV-3 ovarian 6% | MDA-MB-468 breast -8.61%

O=C(Nc1ccc(Oc2ncnc3scc(Nc4n[nH]c(=S)s4)c23)cc1)C1(C(=O)Nc2cccc(C(F)(F)F)c2)CC1
active: MDA-MB-468 breast -10.1%
inactive: NCI-H226 lung 72.2% | NCI-H322M lung 101% | HOP-62 NSCLC 92.8% | NCI-H460 lung 81.9% | NCI-H522 lung 94.1% | A549/ATCC NSCLC 92.5% | DU-145 prostate 106% | K-562 leukemia 102% | SF-539 CNS 96.1% | M14 melanoma 103% | HCT-15 colon 95.4% | HT29 colon 112% | SNB-75 CNS 104% | SNB-19 CNS 99.6% | U251 CNS 110% | MOLT-4 leukemia 106% | SR leukemia 85% | RPMI-8226 leukemia 110% | SK-OV-3 ovarian 93.7%

COc1cccc(C(=O)CSc2nc(-c3ccc(OCc4ccccc4)c(OC)c3)c(C#N)c(=O)[nH]2)c1
inactive: NCI-H226 lung 86.6% | NCI-H322M lung 88.3% | HOP-62 NSCLC 92.2% | NCI-H460 lung 106% | NCI-H522 lung 78.9% | A549/ATCC NSCLC 98.5% | DU-145 prostate 107% | K-562 leukemia 90.6% | SF-539 CNS 94.2% | M14 melanoma 99.5% | HCT-15 colon 92.8% | HT29 colon 116% | SNB-75 CNS 87.7% | SNB-19 CNS 70.7% | U251 CNS 79.2% | MOLT-4 leukemia 102% | SR leukemia 93.9% | RPMI-8226 leukemia 102% | SK-OV-3 ovarian 94.5% | MDA-MB-468 breast 88.4%
